A number with no mark means an inactive call. Active and inactive are the calls of the source.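 How the source made its calls: active means luciferase signal above three times the same-plate solvent-only control wells; inactive means the rest.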

The record followed here is PubChem BioAssay.

Mitogen-activated protein kinase 7 (Homo sapiens), sequence (Q13164 whole entry, looked up, the tested form may be a part): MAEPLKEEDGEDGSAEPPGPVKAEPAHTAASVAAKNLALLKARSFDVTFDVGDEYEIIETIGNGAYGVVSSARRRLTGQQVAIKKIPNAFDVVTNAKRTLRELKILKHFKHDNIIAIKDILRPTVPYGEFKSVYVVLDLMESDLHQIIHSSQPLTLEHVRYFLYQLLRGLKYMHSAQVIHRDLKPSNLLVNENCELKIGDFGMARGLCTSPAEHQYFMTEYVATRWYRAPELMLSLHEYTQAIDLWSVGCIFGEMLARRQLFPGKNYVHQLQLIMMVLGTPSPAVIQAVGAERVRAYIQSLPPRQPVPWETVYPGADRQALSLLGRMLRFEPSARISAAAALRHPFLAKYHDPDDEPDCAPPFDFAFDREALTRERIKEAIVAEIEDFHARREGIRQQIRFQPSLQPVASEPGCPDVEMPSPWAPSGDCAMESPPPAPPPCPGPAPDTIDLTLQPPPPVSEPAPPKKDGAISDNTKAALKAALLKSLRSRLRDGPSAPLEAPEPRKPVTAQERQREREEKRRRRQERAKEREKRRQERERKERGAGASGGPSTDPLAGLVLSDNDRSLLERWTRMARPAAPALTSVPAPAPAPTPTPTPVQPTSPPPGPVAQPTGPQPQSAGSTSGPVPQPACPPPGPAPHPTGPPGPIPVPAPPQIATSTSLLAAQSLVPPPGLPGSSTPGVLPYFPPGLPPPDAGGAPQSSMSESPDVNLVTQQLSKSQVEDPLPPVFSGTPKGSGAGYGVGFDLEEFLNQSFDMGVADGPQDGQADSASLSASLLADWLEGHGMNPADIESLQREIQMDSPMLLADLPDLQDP

The test has as its target Mitogen-activated protein kinase 7 (Homo sapiens) (UniProt Q13164). As to the kind of experiment: Gal4-ERK5 driven luciferase induction – cell-based, HTS, primary screen (AID 1508626).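 Further: luciferase driven by Gal4-ERK5 fusion binding five Gal4 sites before minimal TATA.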 Particulars: HeLa Gal4-ERK5 transactivation, 18 h, at 5 µM, stronger effect = higher value.
For `O=C(O)CCC(=O)c1ccc(-c2ccccc2)cc1`, the luciferase signal was 68 AU.

Turning to `O=C(O)c1ccccc1OP(=O)(O)O`, the luciferase signal was 60 AU.

Take `O=C(O)c1cccnc1Nc1cccc(C(F)(F)F)c1`: the luciferase signal is 60 AU.

Take `C1CCC(C(CC2CCCCN2)C2CCCCC2)CC1` (configuration not stated): the luciferase signal is 140 AU.

As to `CC[N+](CC)(CC)CCOc1cccc(OCC[N+](CC)(CC)CC)c1OCC[N+](CC)(CC)CC`, the luciferase signal is 216 AU (active).

On to `O=C(O)c1ccccc1Nc1cccc(C(F)(F)F)c1`, for which the luciferase signal was 56 AU.

As to `C[N+]1(C)[C@@H]2CC(OC(=O)[C@H](CO)c3ccccc3)C[C@H]1[C@@H]1O[C@@H]12` (some centres not stated), the luciferase signal was 32 AU.

As for `C=C1c2cccc(O)c2C(O)=C2C(=O)[C@]3(O)C(O)=C(C(N)=O)C(=O)[C@@H](N(C)C)[C@@H]3[C@@H](O)[C@H]12`, the luciferase signal is 40 AU.

In the case of `COc1ccc(CN(CCN(C)C)c2ccccn2)cc1`, the luciferase signal is 88 AU.

Regarding `NCCCC[C@H](N[C@@H](CCc1ccccc1)C(=O)O)C(=O)N1CCC[C@H]1C(=O)O`, the luciferase signal is 92 AU.

As to `CCC1(C)CC(=O)NC1=O` (configuration not stated), the luciferase signal was 64 AU.

Turning to `CC(C)NCC(O)c1ccc2ccccc2c1` (configuration not stated), the luciferase signal is 36 AU.

Regarding `NNc1nncc2ccccc12`, the luciferase signal is 280 AU (active).

Regarding `Cn1cnc2c1c(=O)[nH]c(=O)n2C`, the luciferase signal was 60 AU.

With `CC(=O)Nc1ccccc1`, the luciferase signal is 60 AU.

Take `Cc1cn[nH]c1`: the luciferase signal was 44 AU.

As to `CNC[C@H](O)c1cccc(O)c1`, the luciferase signal is 40 AU.
